# Experimental data as given in PubChem BioAssay (NCATS).
# Records with an inconclusive call do not appear. Where a call stands in place of a potency, no number is given. Values without a mark were called inactive. The source made the active and inactive calls. The call rests on the fitted dose curve; in most records, active means well fitted curve in the direction sought with a large enough effect in the repeat runs; inconclusive means weak or mixed curves; inactive means no such curve, though single readings can be large; an effect the other way counts as inactive or inconclusive.
# Columns and labels:
# [1] = target: Cytochrome P450 2D6 (Homo sapiens) (UniProt P10635); assay: Cytochrome P450 family 2 subfamily D member 6 (CYP2D6) small molecule antagonists: luciferase biochemical (cell-free) qHTS assay (AID 1645840); further: series mostly up to about 57 µM
# Chain of Cytochrome P450 2D6 (Homo sapiens) (P10635 whole entry, looked up): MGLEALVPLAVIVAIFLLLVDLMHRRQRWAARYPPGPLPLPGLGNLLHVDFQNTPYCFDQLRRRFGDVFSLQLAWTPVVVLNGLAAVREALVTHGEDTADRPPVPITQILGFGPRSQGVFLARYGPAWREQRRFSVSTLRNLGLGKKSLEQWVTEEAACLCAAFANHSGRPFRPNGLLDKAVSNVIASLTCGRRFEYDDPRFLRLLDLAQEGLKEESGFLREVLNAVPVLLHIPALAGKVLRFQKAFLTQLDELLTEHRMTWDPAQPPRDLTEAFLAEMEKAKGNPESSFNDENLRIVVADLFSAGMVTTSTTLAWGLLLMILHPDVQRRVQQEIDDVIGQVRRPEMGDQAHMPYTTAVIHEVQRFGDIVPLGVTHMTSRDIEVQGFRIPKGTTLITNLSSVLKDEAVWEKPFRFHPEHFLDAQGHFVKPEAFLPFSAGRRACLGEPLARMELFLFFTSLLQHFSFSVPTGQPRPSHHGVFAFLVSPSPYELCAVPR
# Method in brief: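 P450-Glo CYP2D6 system: proluciferin substrate converted by enzyme to luciferin, read by luminescence proportional to activity. Enzyme-substrate mix with compound 10 min at room temperature, then NADPH regeneration 1 h before detection reagent.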
# [2] = target: Cytochrome P450 2C9 (Homo sapiens) (UniProt P11712); assay: Cytochrome P450 family 2 subfamily C member 9 (CYP2C9) small molecule antagonists: luciferase biochemical (cell-free) qHTS assay (AID 1645842); further: potency means the concentration at half of the fitted maximal effect
# Chain of Cytochrome P450 2C9 (Homo sapiens) (P11712 whole entry, looked up): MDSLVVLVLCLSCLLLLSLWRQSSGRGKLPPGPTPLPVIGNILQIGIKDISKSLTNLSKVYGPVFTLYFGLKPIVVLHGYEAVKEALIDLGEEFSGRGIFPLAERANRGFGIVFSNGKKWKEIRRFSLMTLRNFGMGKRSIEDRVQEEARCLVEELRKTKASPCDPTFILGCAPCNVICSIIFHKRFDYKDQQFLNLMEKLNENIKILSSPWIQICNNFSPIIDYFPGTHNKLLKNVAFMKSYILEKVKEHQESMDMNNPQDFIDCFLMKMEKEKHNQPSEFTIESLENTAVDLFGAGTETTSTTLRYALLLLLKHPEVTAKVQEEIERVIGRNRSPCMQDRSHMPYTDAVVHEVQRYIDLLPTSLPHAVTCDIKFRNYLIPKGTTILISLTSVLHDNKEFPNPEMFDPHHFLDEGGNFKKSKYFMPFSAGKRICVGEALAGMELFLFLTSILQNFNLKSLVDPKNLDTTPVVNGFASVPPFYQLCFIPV
# Method in brief: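 P450-Glo CYP2C9 system: proluciferin substrate with enzyme in mix containing 0.4% BSA, 10 min at room temperature, then NADPH regeneration solution added and incubated 1 h at 37C. Detection reagent stopped reaction; luminescence read after 20 min as RLU.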
# Further: nearly all actives have a fitted effect of over 55% in size.
structure (smiles),measurement,setting,value
COc1ccc(-c2noc(CCCC(=O)Nc3cccc(Cl)c3C)n2)cc1,Potency,[1],inactive
same,Potency,[2],3.79 µM (active)
